Compounds without any hit were thinned out: in the full panel of roughly 83,000, 20% have a hit.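 96-well plates, one dose, 48 hours. Percent growth reported; active if below 10.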 Calls of active or inactive are those of the source.
What follows are molecules tested on OVCAR-5 ovarian (assay: NCI-60 one-dose screen, 48 h (100 = growth as untreated, 0 = no growth, -100 = all killed)). Settings: 10 µM.
With CSc1nc(S(C)(=O)=O)nc2[nH]c(=O)[nH]c12 the growth was 96.3% (inactive). With CC1(C)N=C(N)N=C(N)N1c1cccc(C#N)c1 the growth was 51% (inactive). Nc1cc(-c2ccc(Cl)cc2)nn1-c1nc2ccccc2nc1Cc1ccccc1 was tested, and the growth was 95% (inactive). With O=C(N/N=C/c1cc([N+](=O)[O-])ccc1O)c1cccc2ccccc12 the growth was 47.2% (inactive). CC(=O)COc1ccc(Cl)cc1Cl was tested, and the growth was 112% (inactive). With Cc1cn(-c2cc(F)cc(NC(=O)c3ccc(C)c(Nc4nccc(-c5cccnc5)n4)c3)c2)cn1 the growth was 45.2% (inactive). With O=C(O)Cc1ccc(O)c(O)c1 the growth was 96.2% (inactive). In the case of O=C1OC(C(Cl)(Cl)Cl)OC1C(Cl)(Cl)Cl (configuration not stated), the growth is reported as 105% (inactive). With O=C1/C(=C/c2cccc(F)c2)Cc2ccccc21 the growth was 120% (inactive). For CCN1C(=O)CC(SC2CC(=O)N(CC)C2=O)C1=O (configuration not stated), the growth was 106% (inactive). Cc1ccc(C2NC(=S)N3C(c4ccc(C)cc4)NC(=S)N23)cc1 (configuration not stated) was tested, and the growth was 81.6% (inactive). For COc1cc2nc(SCC(=O)Nc3cc(OC)c(OC)c(OC)c3)n(Cc3ccccc3)c(=O)c2cc1OC, the growth was 93.7% (inactive). For Cc1c(C(N)=O)sc2c1c(=O)n(Cc1ccccc1)c1nnc(-c3ccc(Br)cc3)n21, the growth was 48.6% (inactive). Nc1nc(N)c(N)c(Nc2ccc(CCO)cc2)n1 was tested, and the growth was 111% (inactive). In the case of CN(C)c1ccc(/C=N/NC(=O)c2cccc3ccccc23)c(Cl)c1, the growth is reported as 58.1% (inactive). With COc1ccc(-c2nn(-c3cccc(Cl)c3)cc2-c2c(C#N)c(N)n(N)c(=O)c2C#N)cc1 the growth was 84.4% (inactive). With CCOC(=O)c1cocc1C(=O)O the growth was 105% (inactive). For CC(C)(C)c1nn(-c2ccccc2)c2c1CC1(CN2Cc2ccc(Cl)cc2)C(=O)c2ccccc2C1=O, the growth was 103% (inactive). For O=C(c1ccccc1)N(C(=O)c1ccccc1)N1CCCC1, the growth was 99.3% (inactive). In the case of COC1=CC(=O)OC(c2ccc(OC)cc2)C1 (configuration not stated), the growth is reported as 106% (inactive). For Cc1nn(-c2ccccc2)c2nc(Cl)c(C=O)c(-c3ccccc3)c12, the growth was 99.8% (inactive). COc1ccc(C(=O)CC(CC(=O)c2ccc(OC)cc2)c2c(C)nn(-c3ccccc3)c2Cl)cc1 was tested, and the growth was 91.8% (inactive). For CCOc1ccccc1/C=N\N=C(\N)N/N=C/c1ccccc1OCC, the growth was 93.4% (inactive). In the case of Cc1cc(Br)nnc1Br, the growth is reported as 105% (inactive). In the case of COc1ccc2c(c1)C(CC(=O)NN)CCC2 (configuration not stated), the growth is reported as 100% (inactive). For COc1ccccc1N1CCCSC1=Nc1ccccc1, the growth was 93.9% (inactive). For CCCCCCCCCCCC[n+]1c(C)cc(N)c2ccccc21, the growth was 31.7% (inactive). Cc1ccc(C(SCC(N)C(=O)O)(c2ccc(C)cc2)c2ccc(C)cc2)cc1 (configuration not stated) was tested, and the growth was 38.6% (inactive). In the case of CC1OC2CC(=O)OC2C2=C1C(=O)c1c(O)c3c(c(O)c1C2=O)C1CC(O)C3(O)C(C)O1 (configuration not stated), the growth is reported as -47.3% (active). For O=C1c2ccccc2C(=O)N1CCCCNc1ccccc1, the growth was 101% (inactive). In the case of Fc1ccc(C(c2ccc(F)cc2)C(Cl)Cl)cc1, the growth is reported as 105% (inactive). For CCCCN1C(=O)CC(SC2CC(=O)N(CCCC)C2=O)C1=O (configuration not stated), the growth was 108% (inactive). In the case of O=[N+]([O-])c1ccc(NCSc2ccc(Cl)cc2)cc1, the growth is reported as 106% (inactive). With CN(C)c1nc(N)c2nccnc2n1 the growth was 100% (inactive). With C=C1CCC2(C#N)[C@H]3[C@H](CC[C@@H]2C)[C@@H](C)C[C@@H](CC(C)(C)NC(=O)CN2CCC2=O)[C@H]13 (some centres not stated) the growth was 63.5% (inactive). For COc1cc(C2CC(c3cc(Cl)c(C)cc3O)=NN2c2ccc(S(N)(=O)=O)cc2)cc(OC)c1OC (configuration not stated), the growth was 19.4% (inactive).

The molecules below were run on OVCAR-4 ovarian in the same assay as above. Settings: 10 µM.
With CSc1nc(S(C)(=O)=O)nc2[nH]c(=O)[nH]c12 the growth was 117% (inactive). For CC1(C)N=C(N)N=C(N)N1c1cccc(C#N)c1, the growth was 97.3% (inactive). For O=C(N/N=C/c1cc([N+](=O)[O-])ccc1O)c1cccc2ccccc12, the growth was 20.2% (inactive). For O=c1c(Br)ccc(Br)cc1Br, the growth was -92.8% (active). In the case of CC(=O)COc1ccc(Cl)cc1Cl, the growth is reported as 116% (inactive). Cc1cn(-c2cc(F)cc(NC(=O)c3ccc(C)c(Nc4nccc(-c5cccnc5)n4)c3)c2)cn1 was tested, and the growth was -41.7% (active). In the case of O=C(O)Cc1ccc(O)c(O)c1, the growth is reported as 109% (inactive). In the case of O=C1OC(C(Cl)(Cl)Cl)OC1C(Cl)(Cl)Cl (configuration not stated), the growth is reported as 113% (inactive). For CCN1C(=O)CC(SC2CC(=O)N(CC)C2=O)C1=O (configuration not stated), the growth was 102% (inactive). With Cc1ccc(C2NC(=S)N3C(c4ccc(C)cc4)NC(=S)N23)cc1 (configuration not stated) the growth was 117% (inactive). With COc1cc2nc(SCC(=O)Nc3cc(OC)c(OC)c(OC)c3)n(Cc3ccccc3)c(=O)c2cc1OC the growth was 48.1% (inactive). Cc1c(C(N)=O)sc2c1c(=O)n(Cc1ccccc1)c1nnc(-c3ccc(Br)cc3)n21 was tested, and the growth was 40.2% (inactive). For Nc1nc(N)c(N)c(Nc2ccc(CCO)cc2)n1, the growth was 112% (inactive). In the case of CN(C)c1ccc(/C=N/NC(=O)c2cccc3ccccc23)c(Cl)c1, the growth is reported as 50.9% (inactive). With COc1ccc(-c2nn(-c3cccc(Cl)c3)cc2-c2c(C#N)c(N)n(N)c(=O)c2C#N)cc1 the growth was 89.3% (inactive). CCOC(=O)c1cocc1C(=O)O was tested, and the growth was 100% (inactive). With CC(C)(C)c1nn(-c2ccccc2)c2c1CC1(CN2Cc2ccc(Cl)cc2)C(=O)c2ccccc2C1=O the growth was 72.9% (inactive). In the case of NC(N)=N/N=C(\N=Nc1ccccc1)c1ccc(Cl)cc1, the growth is reported as 51.8% (inactive). For COC1=CC(=O)OC(c2ccc(OC)cc2)C1 (configuration not stated), the growth was 106% (inactive). With COC(=O)CC[C@@H](C)[C@H]1CC[C@H]2[C@@H]3CC[C@@H]4C[C@H](O)CC[C@]4(C)[C@H]3C[C@H](O)[C@]12C the growth was 110% (inactive). With COc1ccc(C(=O)CC(CC(=O)c2ccc(OC)cc2)c2c(C)nn(-c3ccccc3)c2Cl)cc1 the growth was 101% (inactive). With CCOc1ccccc1/C=N\N=C(\N)N/N=C/c1ccccc1OCC the growth was 71.8% (inactive). Cc1cc(Br)nnc1Br was tested, and the growth was 113% (inactive). In the case of COc1ccc2c(c1)C(CC(=O)NN)CCC2 (configuration not stated), the growth is reported as 110% (inactive). With COc1ccccc1N1CCCSC1=Nc1ccccc1 the growth was 151% (inactive). With CCCCCCCCCCCC[n+]1c(C)cc(N)c2ccccc21 the growth was 15.1% (inactive). Cc1ccc(C(SCC(N)C(=O)O)(c2ccc(C)cc2)c2ccc(C)cc2)cc1 (configuration not stated) was tested, and the growth was 47.8% (inactive). With CC1OC2CC(=O)OC2C2=C1C(=O)c1c(O)c3c(c(O)c1C2=O)C1CC(O)C3(O)C(C)O1 (configuration not stated) the growth was -99.6% (active). For O=C1c2ccccc2C(=O)N1CCCCNc1ccccc1, the growth was 107% (inactive). Fc1ccc(C(c2ccc(F)cc2)C(Cl)Cl)cc1 was tested, and the growth was 105% (inactive). In the case of CCCCN1C(=O)CC(SC2CC(=O)N(CCCC)C2=O)C1=O (configuration not stated), the growth is reported as 109% (inactive). O=[N+]([O-])c1ccc(NCSc2ccc(Cl)cc2)cc1 was tested, and the growth was 117% (inactive). In the case of CN(C)c1nc(N)c2nccnc2n1, the growth is reported as 104% (inactive). CCn1c2ccc(O)cc2c2c(C)c3c[n+](C)ccc3c(C)c21 was tested, and the growth was 52% (inactive). In the case of C=C1CCC2(C#N)[C@H]3[C@H](CC[C@@H]2C)[C@@H](C)C[C@@H](CC(C)(C)NC(=O)CN2CCC2=O)[C@H]13 (some centres not stated), the growth is reported as 62.4% (inactive). For COc1cc(C2CC(c3cc(Cl)c(C)cc3O)=NN2c2ccc(S(N)(=O)=O)cc2)cc(OC)c1OC (configuration not stated), the growth was 33.1% (inactive).
